Data taken from ChEMBL document CHEMBL2218924, “A broad activity screen in support of a chemogenomic map for kinase signalling research and drug discovery” (Biochem J, 2013).

What was measured:
[1] = biological target: T1, Serine/threonine-protein kinase TBK1 (Homo sapiens) (UniProt Q9UHD2); conditions: at 1 µM
T1 sequence (whole entry): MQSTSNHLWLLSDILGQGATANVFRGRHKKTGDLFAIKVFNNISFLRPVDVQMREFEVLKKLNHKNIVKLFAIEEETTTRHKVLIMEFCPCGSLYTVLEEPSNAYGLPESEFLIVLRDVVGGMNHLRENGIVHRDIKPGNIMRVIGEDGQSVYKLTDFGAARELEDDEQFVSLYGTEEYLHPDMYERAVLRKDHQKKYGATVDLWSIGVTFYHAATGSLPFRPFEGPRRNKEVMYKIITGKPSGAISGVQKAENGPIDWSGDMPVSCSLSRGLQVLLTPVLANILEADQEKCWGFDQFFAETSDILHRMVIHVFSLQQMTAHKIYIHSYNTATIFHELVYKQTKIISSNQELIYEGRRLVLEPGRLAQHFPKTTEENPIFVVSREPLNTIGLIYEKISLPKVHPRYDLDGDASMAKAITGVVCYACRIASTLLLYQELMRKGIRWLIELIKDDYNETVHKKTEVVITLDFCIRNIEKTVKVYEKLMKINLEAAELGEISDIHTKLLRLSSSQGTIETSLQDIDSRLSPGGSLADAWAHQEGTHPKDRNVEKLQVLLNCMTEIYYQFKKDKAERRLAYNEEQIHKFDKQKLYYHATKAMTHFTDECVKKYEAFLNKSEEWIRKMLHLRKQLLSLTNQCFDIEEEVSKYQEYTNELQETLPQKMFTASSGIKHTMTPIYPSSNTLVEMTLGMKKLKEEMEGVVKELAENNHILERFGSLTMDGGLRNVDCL

[2] = biological target: T1, Serine/threonine-protein kinase TBK1 (Homo sapiens); conditions: at 10 µM
[3] = biological target: T2, TGF-beta receptor type-1 (Homo sapiens) (UniProt P36897); conditions: at 1 µM
T2 sequence (whole entry): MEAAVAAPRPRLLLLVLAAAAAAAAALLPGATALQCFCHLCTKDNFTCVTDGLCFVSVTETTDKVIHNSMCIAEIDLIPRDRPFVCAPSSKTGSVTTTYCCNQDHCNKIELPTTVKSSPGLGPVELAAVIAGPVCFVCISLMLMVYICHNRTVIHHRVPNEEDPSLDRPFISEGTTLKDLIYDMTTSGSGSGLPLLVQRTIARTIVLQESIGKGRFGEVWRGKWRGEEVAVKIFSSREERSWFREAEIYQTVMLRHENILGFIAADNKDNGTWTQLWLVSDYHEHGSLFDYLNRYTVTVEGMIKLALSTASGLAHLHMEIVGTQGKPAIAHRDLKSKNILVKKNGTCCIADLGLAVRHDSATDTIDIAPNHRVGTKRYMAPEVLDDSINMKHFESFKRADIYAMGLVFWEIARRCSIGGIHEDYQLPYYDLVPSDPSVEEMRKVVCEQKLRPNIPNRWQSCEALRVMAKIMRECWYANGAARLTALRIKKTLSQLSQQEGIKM

[4] = biological target: Insulin-like growth factor 1 receptor (Homo sapiens) (UniProt P08069); conditions: at 10 µM
Insulin-like growth factor 1 receptor (Homo sapiens), sequence (P08069 31-736 limits assumed): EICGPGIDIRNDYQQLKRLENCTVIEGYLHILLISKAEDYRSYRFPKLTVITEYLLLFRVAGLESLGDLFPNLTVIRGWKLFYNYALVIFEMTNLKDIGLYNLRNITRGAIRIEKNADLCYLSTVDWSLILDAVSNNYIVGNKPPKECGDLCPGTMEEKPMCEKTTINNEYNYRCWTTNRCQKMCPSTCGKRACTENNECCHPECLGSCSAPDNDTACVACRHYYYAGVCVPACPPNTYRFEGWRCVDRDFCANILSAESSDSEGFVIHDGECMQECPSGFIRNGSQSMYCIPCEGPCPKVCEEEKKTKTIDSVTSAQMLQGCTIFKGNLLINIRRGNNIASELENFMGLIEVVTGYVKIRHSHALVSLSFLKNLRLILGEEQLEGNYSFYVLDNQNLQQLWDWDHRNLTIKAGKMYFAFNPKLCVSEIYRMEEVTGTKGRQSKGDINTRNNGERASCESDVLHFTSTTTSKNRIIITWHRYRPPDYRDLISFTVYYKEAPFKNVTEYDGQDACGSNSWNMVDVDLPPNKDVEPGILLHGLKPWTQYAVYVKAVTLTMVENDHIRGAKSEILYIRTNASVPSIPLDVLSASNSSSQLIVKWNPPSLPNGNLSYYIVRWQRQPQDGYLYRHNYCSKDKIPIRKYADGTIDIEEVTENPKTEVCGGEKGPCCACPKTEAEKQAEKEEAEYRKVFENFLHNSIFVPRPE
Insulin-like growth factor 1 receptor (Homo sapiens), sequence (P08069 741-1367 limits assumed): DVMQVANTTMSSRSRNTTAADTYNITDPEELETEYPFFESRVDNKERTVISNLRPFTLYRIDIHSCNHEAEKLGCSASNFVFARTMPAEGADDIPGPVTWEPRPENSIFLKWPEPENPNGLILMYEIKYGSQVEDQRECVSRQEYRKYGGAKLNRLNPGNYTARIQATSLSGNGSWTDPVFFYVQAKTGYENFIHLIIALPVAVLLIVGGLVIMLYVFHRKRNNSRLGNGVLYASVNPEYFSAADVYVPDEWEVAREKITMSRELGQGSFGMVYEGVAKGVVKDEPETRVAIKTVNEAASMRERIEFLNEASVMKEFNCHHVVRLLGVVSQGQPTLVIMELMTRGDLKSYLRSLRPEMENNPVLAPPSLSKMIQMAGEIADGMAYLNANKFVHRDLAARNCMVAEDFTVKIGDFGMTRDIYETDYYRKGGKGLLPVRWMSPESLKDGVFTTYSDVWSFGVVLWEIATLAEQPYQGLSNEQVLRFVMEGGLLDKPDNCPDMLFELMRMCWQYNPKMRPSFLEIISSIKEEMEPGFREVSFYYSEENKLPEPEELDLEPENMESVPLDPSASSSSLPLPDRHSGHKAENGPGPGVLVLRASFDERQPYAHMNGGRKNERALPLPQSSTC

[5] = biological target: T3, Inhibitor of nuclear factor kappa-B kinase subunit alpha (Homo sapiens) (UniProt O15111); conditions: at 1 µM
T3 sequence (whole entry): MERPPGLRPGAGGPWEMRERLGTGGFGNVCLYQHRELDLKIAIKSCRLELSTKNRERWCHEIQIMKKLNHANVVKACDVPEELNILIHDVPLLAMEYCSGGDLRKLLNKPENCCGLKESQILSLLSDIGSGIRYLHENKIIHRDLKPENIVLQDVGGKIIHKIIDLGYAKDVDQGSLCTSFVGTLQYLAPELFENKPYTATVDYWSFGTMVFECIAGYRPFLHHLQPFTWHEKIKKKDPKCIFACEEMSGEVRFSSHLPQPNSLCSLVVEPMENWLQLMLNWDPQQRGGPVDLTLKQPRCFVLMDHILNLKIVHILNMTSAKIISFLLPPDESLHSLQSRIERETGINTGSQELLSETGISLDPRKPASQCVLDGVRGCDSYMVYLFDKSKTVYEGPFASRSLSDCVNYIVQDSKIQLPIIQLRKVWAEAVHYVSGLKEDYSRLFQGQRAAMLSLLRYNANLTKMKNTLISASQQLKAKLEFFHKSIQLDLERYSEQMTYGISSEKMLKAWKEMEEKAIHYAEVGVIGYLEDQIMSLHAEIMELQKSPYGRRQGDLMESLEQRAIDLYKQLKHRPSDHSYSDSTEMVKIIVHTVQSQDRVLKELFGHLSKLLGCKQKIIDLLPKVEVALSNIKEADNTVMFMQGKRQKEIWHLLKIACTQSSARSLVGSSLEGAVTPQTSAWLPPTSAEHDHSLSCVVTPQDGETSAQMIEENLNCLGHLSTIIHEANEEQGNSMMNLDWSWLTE

[6] = biological target: T3, Inhibitor of nuclear factor kappa-B kinase subunit alpha (Homo sapiens); conditions: at 10 µM
[7] = biological target: T4, Inhibitor of nuclear factor kappa-B kinase subunit beta (Homo sapiens) (UniProt O14920); conditions: at 1 µM
T4 sequence (whole entry): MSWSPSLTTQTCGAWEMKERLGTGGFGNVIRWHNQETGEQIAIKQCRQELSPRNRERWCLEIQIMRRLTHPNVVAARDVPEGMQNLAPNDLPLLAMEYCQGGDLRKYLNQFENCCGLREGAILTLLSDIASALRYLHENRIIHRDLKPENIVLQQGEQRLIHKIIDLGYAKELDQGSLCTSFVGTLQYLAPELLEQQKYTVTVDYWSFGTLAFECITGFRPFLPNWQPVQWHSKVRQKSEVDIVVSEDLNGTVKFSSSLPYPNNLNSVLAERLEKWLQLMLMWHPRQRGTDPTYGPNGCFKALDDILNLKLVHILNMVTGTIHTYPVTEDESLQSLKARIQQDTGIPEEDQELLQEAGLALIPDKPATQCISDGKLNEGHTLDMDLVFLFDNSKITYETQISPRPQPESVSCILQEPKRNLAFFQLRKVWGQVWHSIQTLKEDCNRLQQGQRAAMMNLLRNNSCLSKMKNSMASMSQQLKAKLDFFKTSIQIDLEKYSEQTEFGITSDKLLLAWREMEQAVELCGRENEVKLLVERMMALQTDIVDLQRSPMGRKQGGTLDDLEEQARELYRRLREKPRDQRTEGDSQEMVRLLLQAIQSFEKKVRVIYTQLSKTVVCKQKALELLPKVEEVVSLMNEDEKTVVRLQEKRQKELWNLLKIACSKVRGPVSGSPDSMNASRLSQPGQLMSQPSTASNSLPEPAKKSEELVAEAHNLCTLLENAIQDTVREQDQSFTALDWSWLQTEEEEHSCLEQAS

[8] = biological target: T4, Inhibitor of nuclear factor kappa-B kinase subunit beta (Homo sapiens); conditions: at 10 µM

COc1cc2ncnc(Nc3ccc(NC(=O)c4ccccc4)cc3)c2cc1OC
residual activity [1]: 96%
residual activity [2]: 75%
residual activity [3]: 98%
residual activity [4]: 103%
residual activity [5]: 102%
residual activity [6]: 96%
residual activity [7]: 109%
residual activity [8]: 106%
